Here are results for 24 compounds from PubChem BioAssay (NCATS).

Records with an inconclusive call do not appear. A call without a number means that no potency is given here. The source made the active and inactive calls. The call rests on the fitted dose curve; in most records, active means well fitted curve in the direction sought with a large enough effect; inconclusive means small, poorly fitted or top-dose-only effect, or another doubt; inactive means no such curve, though single readings can be large; an effect the other way counts as inactive or inconclusive.

Sequence of Cytochrome P450 3A4 (Homo sapiens) (P08684 whole entry, looked up): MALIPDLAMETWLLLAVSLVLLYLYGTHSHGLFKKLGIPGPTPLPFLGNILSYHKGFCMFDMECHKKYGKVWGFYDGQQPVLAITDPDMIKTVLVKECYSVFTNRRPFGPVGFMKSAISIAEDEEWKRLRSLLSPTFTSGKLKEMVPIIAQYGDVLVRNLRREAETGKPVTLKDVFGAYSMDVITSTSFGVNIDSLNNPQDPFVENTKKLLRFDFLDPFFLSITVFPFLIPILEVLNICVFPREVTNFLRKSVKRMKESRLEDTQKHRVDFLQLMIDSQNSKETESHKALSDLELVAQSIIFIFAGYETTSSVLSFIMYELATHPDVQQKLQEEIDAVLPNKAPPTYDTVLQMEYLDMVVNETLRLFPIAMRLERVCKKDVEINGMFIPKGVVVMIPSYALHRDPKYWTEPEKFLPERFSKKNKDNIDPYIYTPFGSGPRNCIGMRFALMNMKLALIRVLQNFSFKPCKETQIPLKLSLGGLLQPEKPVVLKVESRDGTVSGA

For one assay, the target named is Cytochrome P450 3A4 (Homo sapiens) (UniProt P08684). As to the kind of experiment: qHTS Assay for Activators of Cytochrome P450 3A4 (AID 885). Further: nearly all actives have a fitted effect of over 65% in size. To be noted: recombinant CYP3A4, Luciferin-PPXE luminescence, 60 min; series mostly up to 57.1 µM. The method, boiled down:
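Steps: enzyme/substrate mix dispensed; compound added, 10 min RT; NADPH regeneration solution added, 60 min RT; luciferin detection buffer stops reaction; 20 min later luminescence measured.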
`C=CC[C@@H]1C=C[C@@H](O/N=C\c2ccc(C(=O)N3[C@H](c4ccc(C)cc4)[C@@H](C)CC[C@H]3C(=O)OC)cc2)[C@@H](CO)O1`: the activity change, positive = activation was -42.6% [at 11.4 µM] (inactive).
Consider `CCCC/C=C/C(NC(=O)c1ccc(C(F)(F)F)cc1)c1ccccc1` (centres undefined), for which the Potency entry is “inactive”.
For the compound `CC[C@@H](c1ccccc1)n1c(=O)n2n(c1=O)[C@H]1[C@H](O)[C@H]3O[C@@H]3/C(=N/OC/C=C(\C)CCC=C(C)C)[C@@H]1CC2`, the activity change, positive = activation was -40.3% [at 11.4 µM] (inactive).
Turning to `CO[C@H]1COC(=O)C/C=C\[C@H](C)[C@@H](OC)COC(=O)[C@@H](C)COC(=O)C/C=C\[C@@H]1C`, the activity change, positive = activation is -56.2% [at 11.4 µM] (inactive).
With `CC(C)=NOCc1cccc(-c2cc(-c3ccccc3)no2)c1`, the activity change, positive = activation is -40.1% [at 11.4 µM] (inactive).

Another assay deals with Cytochrome P450 2D6 (Homo sapiens) (UniProt P10635). As to the kind of experiment: qHTS Assay for Inhibitors and Substrates of Cytochrome P450 2D6 (AID 891). Further: nearly all actives have a fitted effect of over 60% in size. Further: potency means the concentration at half of the fitted maximal effect. To be noted: recombinant CYP2D6, luciferin-ME EGE luminescence; series mostly up to 11.4 µM. The method, boiled down: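 Human CYP2D6 (5 nM) with 30 uM Luciferin-ME EGE (at Km) in 100 mM KPO4, compound preincubated 10 min, then NADPH regeneration system for 60 min at room temperature. Luciferin read by luminescence; normalized to 1.43 uM quinidine.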
Sequence of Cytochrome P450 2D6 (Homo sapiens) (P10635 whole entry, looked up): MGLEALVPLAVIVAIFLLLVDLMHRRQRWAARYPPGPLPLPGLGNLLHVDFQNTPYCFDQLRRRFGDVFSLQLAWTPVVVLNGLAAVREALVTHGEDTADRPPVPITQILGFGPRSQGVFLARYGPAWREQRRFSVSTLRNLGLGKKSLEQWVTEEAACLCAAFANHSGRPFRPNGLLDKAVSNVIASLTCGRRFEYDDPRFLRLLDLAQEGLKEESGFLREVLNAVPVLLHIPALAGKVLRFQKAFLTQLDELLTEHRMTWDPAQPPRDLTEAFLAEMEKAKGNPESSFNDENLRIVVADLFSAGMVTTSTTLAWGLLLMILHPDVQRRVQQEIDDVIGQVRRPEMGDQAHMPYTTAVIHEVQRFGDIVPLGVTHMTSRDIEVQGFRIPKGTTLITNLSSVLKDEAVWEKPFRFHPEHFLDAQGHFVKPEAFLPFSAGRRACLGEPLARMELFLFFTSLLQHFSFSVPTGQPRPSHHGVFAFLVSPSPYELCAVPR
On to `COC(=O)NC(c1cccc(F)c1)[C@@]1(C(=O)OC)CCCC1=O` (some centres undefined), for which the Potency entry was “inactive”.
The same measure, in the same setting: the result for `CCN1C(C)=C(C(=O)OC)C(c2ccccc2)N2C(=O)[C@@]3(C(=O)OC)O[C@@]12C1C(=O)N(c2ccccc2)C(=O)C13` (some centres undefined) reads “inactive”; that for `CC1(C)OC(C(O)(c2cc(C(F)(F)F)cc(C(F)(F)F)c2)c2cc(C(F)(F)F)cc(C(F)(F)F)c2)C(C(O)(c2cc(C(F)(F)F)cc(C(F)(F)F)c2)c2cc(C(F)(F)F)cc(C(F)(F)F)c2)O1` (centres undefined), “inactive”; that for `Cc1cc(=O)oc2cc(OC3C=CC(C#CC(C)(C)C)OC3CO)ccc12` (centres undefined), “inactive”.
Regarding `CC(=O)OCC1OC(c2ccc(C(C)=O)cc2)C=CC1OC(C)=O` (centres undefined), the Potency entry was “inactive”.
Still for that read-out and setting: the result for `CCOC(=O)OCC1OC(c2cc(C)cc(C)c2)C=CC1OC(=O)OCC` (centres undefined) reads “inactive”.
In the case of `COC(=O)NC(CC(C)=O)c1cccc(C(F)(F)F)c1` (centres undefined), the Potency entry is “inactive”.
As for `O=C1/C(=C/c2ccccc2)Oc2ccccc21`, the Potency result is “inactive”.
For `CC1CCC(C(=O)O)NC1c1ccc(-c2ccco2)cc1` (centres undefined), the Potency entry was “inactive”.
As for `Cc1ccc(OC2C(O)COC2/C=C/C#Cc2ccc(C(C)(C)C)cc2)cc1` (centres undefined), the Potency entry was “inactive”.
As to `CC1CCC2C(=O)N3C(CCC(C)[C@@H]3c3ccc(-c4ccco4)cc3)C(=O)N2C1c1cccc(N2CCCC2=O)c1` (some centres undefined), the Potency result was “inactive”.
For the compound `Cc1ccc(C#CC2C=CC(Oc3ccc4c(c3)OCO4)C(CO)O2)c(C)c1` (centres undefined), the Potency entry was “inactive”.
`CC1(C)Oc2cc3c(cc2O1)OC(C)(C)O3`: the Potency entry is “inactive”.
On the same count and under the same terms, the result for `CC(=O)OCC1OC(C#CC(C)(C)C)C=CC1OC(C)=O` (centres undefined) reads “inactive”.
Turning to `COC1C(O)COC1/C=C/c1ccccc1` (centres undefined), the Potency result was “inactive”.
In the case of `COc1cc(C2NC(C(=O)O)Cc3c2[nH]c2ccccc32)cc(OC)c1OC` (centres undefined), the Potency is 1260 nM (active).
On the same count and under the same terms, the result for `O=Cc1ccc(OC2C=CC(c3ccccc3)OC2CO)cc1` (centres undefined) reads “inactive”.
Consider `CC(O)CCCCCCC/C=C/C=C/C(N)=O` (centres undefined), for which the Potency entry is “inactive”.
Regarding `CCOC(=O)[C@]1(C(NC(=O)OC)c2cccc(C)c2)CCCC1=O` (some centres undefined), the Potency result was “inactive”.
